From PubChem BioAssay
The source made the active and inactive calls.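 Rule for the calls: active = RAM network inhibition above 8.4% in each of two replicates, 3 SD over the compound average; inconclusive = above 8.4% inhibition in only one replicate; inactive = 8.4% inhibition or less in each replicate.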

Assay: RAM signaling pathway blockade in yeast – S. cerevisiae, Pdr1DBD-CYC8 efflux-inhibited sensitized strain, primary screen (AID 1298);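 note: 0% = DMSO untreated cells without growth and 100% = 10 µM 1-NA-PP1 full growth; higher means more yeast growth rescued from 5-FOA killing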
Conditions: S. cerevisiae cbk1-as DSE1-URA3 strain, 5-FOA growth OD615, 2 d; at 50 µM; stronger effect = higher value
For `COc1ccc(S(=O)(=O)N(C)c2c(C)n(C)n(-c3ccccc3)c2=O)cc1OC`, the RAM network inhibition was 3.38% (inactive). In the case of `CCCC(=O)NCCCc1nc2ccccc2n1CCC`, the RAM network inhibition is reported as 3.21% (inactive). With `COc1ccccc1C(=O)n1nc(C)cc1C` the RAM network inhibition was 3.78% (inactive). In the case of `CC1CCCCN1Cc1nc2c(c(=O)n(C)c(=O)n2C)n1Cc1c(F)cccc1Cl` (stereo unspecified), the RAM network inhibition is reported as 0.66% (inactive). In the case of `O=C(c1ccc(NC2=NC3CS(=O)(=O)CC3S2)cc1)N1CCc2ccccc2C1` (stereo unspecified), the RAM network inhibition is reported as 5.69% (inactive). In the case of `COc1cccc(C(=O)NCc2cn3ccsc3n2)c1`, the RAM network inhibition is reported as 3.48% (inactive). In the case of `COc1ccc2[nH]c(C)c(CCN3C(=O)C4CC=CCC4C3=O)c2c1` (stereo unspecified), the RAM network inhibition is reported as 2.77% (inactive). For `CCOC(=O)c1[nH]c(C)c(C(=O)NCCN2CCOCC2)c1C`, the RAM network inhibition was -0.87% (inactive). For `COc1cccc(CNC(=O)CN(c2cc(C)cc(C)c2)S(=O)(=O)c2c(C)noc2C)c1`, the RAM network inhibition was 7.12% (inactive). In the case of `CCC(=NCCc1ccccc1)C1=C(O)CCC1=O`, the RAM network inhibition is reported as 2.13% (inactive). With `O=C(CN1CCN(Cc2ccccc2F)C1=O)NCCN1CCOCC1` the RAM network inhibition was 1.5% (inactive). For `CCOc1ccccc1NC(=O)c1c(NC(=O)CNCc2ccco2)sc2c1CCC2`, the RAM network inhibition was 8.57% (inactive). With `O=C1C2CCCN2C(c2ccc(Br)cc2)N1c1ccc(F)cc1` (stereo unspecified) the RAM network inhibition was 9.1% (inactive). In the case of `Cc1ccc(O)c(-c2cc(C(F)(F)C(F)F)[nH]n2)c1`, the RAM network inhibition is reported as 3.84% (inactive). For `COc1ccc(Cc2nc(-c3ccc(-n4cccc4)cc3)no2)cc1`, the RAM network inhibition was 3.16% (inactive). In the case of `CCN(CC)CCN1C(=O)c2ccccc2NC1c1cccc(F)c1` (stereo unspecified), the RAM network inhibition is reported as 8.87% (inactive).
